T1: USP38, Q8NB14
T1 chain: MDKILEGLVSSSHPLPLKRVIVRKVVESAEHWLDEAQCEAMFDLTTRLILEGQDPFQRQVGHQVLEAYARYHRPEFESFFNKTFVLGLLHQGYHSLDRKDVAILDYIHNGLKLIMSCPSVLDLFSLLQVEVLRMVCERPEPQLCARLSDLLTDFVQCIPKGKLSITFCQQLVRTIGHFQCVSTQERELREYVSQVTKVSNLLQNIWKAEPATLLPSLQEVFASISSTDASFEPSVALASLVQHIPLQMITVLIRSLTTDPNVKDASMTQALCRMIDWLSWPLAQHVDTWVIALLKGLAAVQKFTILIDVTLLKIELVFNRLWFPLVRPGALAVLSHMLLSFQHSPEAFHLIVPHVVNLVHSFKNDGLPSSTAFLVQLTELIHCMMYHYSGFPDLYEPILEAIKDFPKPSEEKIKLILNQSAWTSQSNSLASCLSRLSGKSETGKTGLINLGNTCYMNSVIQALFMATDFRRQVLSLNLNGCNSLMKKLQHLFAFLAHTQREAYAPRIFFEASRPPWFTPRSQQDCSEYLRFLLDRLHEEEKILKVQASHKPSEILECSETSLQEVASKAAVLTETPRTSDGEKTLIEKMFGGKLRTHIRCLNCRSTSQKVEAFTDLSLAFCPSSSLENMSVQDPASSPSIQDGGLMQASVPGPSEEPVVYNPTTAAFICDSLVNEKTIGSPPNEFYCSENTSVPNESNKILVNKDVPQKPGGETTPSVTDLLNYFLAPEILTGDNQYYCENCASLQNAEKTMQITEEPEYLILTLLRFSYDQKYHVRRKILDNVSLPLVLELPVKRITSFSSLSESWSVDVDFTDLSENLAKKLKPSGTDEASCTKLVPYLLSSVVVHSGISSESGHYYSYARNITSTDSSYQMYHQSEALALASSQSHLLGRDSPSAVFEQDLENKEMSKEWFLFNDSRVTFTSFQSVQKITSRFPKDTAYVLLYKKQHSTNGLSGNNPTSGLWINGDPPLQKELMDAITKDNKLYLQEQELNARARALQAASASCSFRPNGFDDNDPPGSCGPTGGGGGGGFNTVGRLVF

B1: usp_38_diff_out_16_13_187 (protein)
chain: SELEKLLKKLEELTKKAEEKKKELEKLIKEGAPKEEIREKLEELRELLIEAAGTILEIRNLMVEKANEEQRKKAREKLKEAEEKLNEAINLYVEKELELA
B2: usp_38_diff_out_16_109_171 (protein)
chain: SADEEADRLLAEAAIRNLRALAEAAEAELEKLEARGASPEVLAAYRDLAELARRAAEEIERALEEGRDLRETTDREWDRVGAAAARAAELRRAEARRRSA
B3: usp_38_diff_out_16_109_179 (protein)
chain: SAQAEADRAFAEAAIANFEALAADAEAELARLKARGASPEVLAAYQALADTARAAAAALRAALAAGEDLRAATNAKWDEVGAKAAEAAELRRAEVRRRSA
B4: usp_38_diff_out_16_25_194 (protein)
chain: EVEALLKAHDEIGWAAGKLLEAKESKDPEEQKKLLEEALKHLEKALKILKEELKIDEETLKKIEELIKKAKKLLKEGAPFEEVIKTLEEAIDLAVDALNK
B5: usp_38_diff_out_16_109_181 (protein)
chain: SAEEEAAREYAEAAVANFRALAADAEARLARLEARGASPEVLAAYRDLAATARAAAAALEAAIAAGEDLRAAADAQWDAVGAAAARAAEIRRAEVRRRSA
B6: usp_38_diff_out_16_25_199 (protein)
chain: NVEALLKAHDELGKAAGYILEAREHLDSPEVKELLEKAIEHLEEALKIMKEELKIPQETAKKIQELIEKAKKLLEEGADPEEVIKALEEAIDAAADALAS
B7: usp_38_diff_out_16_109_186 (protein)
chain: SEQAESDRLLAEAAIANFKALAADARAEAARLKAKGASQAVIDAYNALADTATAAAAALEAALAAGEDLRATLDAQWDAVGAAAAAARDLREAETAARSA
B8: usp_38_diff_out_16_25_191 (protein)
chain: SVEALLRAHDKLGEAAGYILQAKEKKDSEEARKLLEKAVKALEEALKILVEELKIDPKDAEEIEKLIKEAKKLLKEGAPVEEVIKVLEKAVDAAAKALAK
B9: usp_38_diff_out_16_25_196 (protein)
chain: EVEALLRAHDEIGRAAGLVLRAREEEDPERQRELLREALEHLRRALEILREELRVDEETARELEELIERAERLLEEGAPAEEVIAVIEEAIDLAVDALAE
B10: usp_38_diff_out_16_109_175 (protein)
chain: SAQAEADRAFAEAAIANFRSLAADARARLARLEARGASPEVLAAYADLAATATAAAAALEAALAAGEDLRAAANAAWDAVGAAAARAARLLQEEVRRRSA
B11: usp_38_diff_out_16_25_193 (protein)
chain: NVEALLRAHDALGRAAGYVVRARELGESPEARELLREAIRALREALRILREELRIPEEVARRIEEAIERAERLLEAGEPVEEVIEALEEAIDLAAAALAA
B12: usp_38_diff_out_16_109_185 (protein)
chain: AAQREADRALAEAAIANFRALAAEARARAAALRARGAPQAVIDAYDDLAATADAAAAALEAALAAGEDLRAAVDREWDAVGAAAAAAEALRRAATAARSA
B13: usp_38_diff_out_16_109_174 (protein)
chain: SAQEEADREYALAVIENLKKLAKEAEEELKKLKARGASEEVLKAYEELAKTAKEAAKALEEALKAGEDLRAIANEKWDEVGKKAAEAAELLREEVRRRSA
B14: usp_38_diff_out_16_109_172 (protein)
chain: SADAEADRLLAEAAIENLRALAEEARRELERLEAKGASEEVLAAYRALAETAEAAAATIEAALAAGKDIRATTDAQWDAVGAAAARASELREAEARARSA
B15: usp_38_diff_out_16_25_195 (protein)
chain: SVEALLRAHDLIGRAAGLVLRARESEDPEEQRRLLEEAIRHLEEALELLKEELKIDEETAEKIEKLIEEARRLLEEGAPFEEVIKVLEEAIDLAVDALAK
B16: usp_38_diff_out_16_25_190 (protein)
chain: NVEALLRAHDELGRAAGYIVLAREHADSPEVKELLREAIESLERALRIAEEELHIPEEVAEKVKKLIEEAKKLLEEGADPEEVIKKLEEALDLLAEALAE
B17: usp_38_diff_out_16_25_192 (protein)
chain: SVEALLRAHDLLGEAAGYILEAKEHKDSPKARELLEKAIKSLEEALRVMKEELKIDEEKAEEIEKLIKEAKKLLKEGAPVEEVIKVLEEAVDKAADALAE
B18: usp_38_diff_out_16_25_197 (protein)
chain: SVEALLEAHDLIGRAAGYVLRARESEDPEEQRKLLREALEHLEEALKLLEEKLKIDPEKAKEIKKLIEEAKKLLEEGAPIEEVIAVVEKAIDLAVDALNE
B19: usp_38_diff_out_16_109_183 (protein)
chain: SADEEAARLLAEASIKNFRNLAKEAQAALAKAQARGASADVLAALQDLADTAKAAAERIEKAIKEGKDLLAVTNAEWDAVGAAAARARELREAETRARSA
B20: usp_38_diff_out_16_109_184 (protein)
chain: SADEEADRLLAEASIKNFRDLSKDARAEAERLKARGASQAVIDAYNELAKTAEAAAEEIEKALEAGEDLRAVTDAQWDKVGAAAKKANDLRRAEARARTA
B21: usp_38_diff_out_16_25_202 (protein)
chain: EVEALLRAHDELGEAAGYILRARESEDEEERKKLLREALESLEKALDIMKKELKIPEEVAKKIQELIDEAKEKLEAGAPFEEVIKLLEEAIDLAAEALAA
B22: usp_38_diff_out_16_37_203 (protein)
chain: SAAEVEALMARLREAVERARELIERARRAIEEGADEAEIERLLEEATRALEEAGRALAEILLLDPARYPEARALYDETAARFGEVVAEARDARRERRARA
B23: usp_38_diff_out_16_25_201 (protein)
chain: EVEALLEAHDHLGDAAGYVLRAKESEDEEERKRLLREALESLRRALDILRERLHIPEEEAERIEALIEEAERLLEEGAPFEEVIAVVEEAIDLAAEALAR
B24: usp_38_diff_out_16_109_176 (protein)
chain: SAQAEADRAFAEAVVANLRALAEDAEARLARLEARGASPAVLAAYRDLADTARAAAAALEEAIAAGEDLRAIANAQWDRVGAAAARAADLLRAEVDARSA
B25: usp_38_diff_out_16_25_188 (protein)
chain: NVEALLEAHHHLGLAAGYIVLAKEHKDSEKAREYLEKAIEHLEEALRILEEELNIDEETAEEIRKLIEKAKKLLKEGAPVEEIIKLLEEAIDLMAKALAE
B26: usp_38_diff_out_16_109_182 (protein)
chain: AAEEEAARLLAEASIANFEALAEEARAQLAKAQARGASPEVLAALQDLADTARAAAAAIRRALEAGEDLRAVTDAQWDAVGAAAARANRLREAETDARSA
B27: usp_38_diff_out_16_25_200 (protein)
chain: SVEALLEAHDHLGEAAGHILRAKESKDEEEKKKLLEEAIKHLEKALKIMKEKLKIPEEVAEEIEKKIERAKKLLEEGAPFEEVIKELEEAIDLAAKALAA
B28: usp_38_diff_out_16_25_189 (protein)
chain: SVEALLKAHEELGEAAGYIVQARENKDKPEARELLKKAIESLEKALEILEKELKIDEKVAKEIREKIERARKLLEEGKPVEEVIKELEEALDLAIEALAK
B29: usp_38_diff_out_16_109_178 (protein)
chain: SAEDEANVEYAKAVIENLEKLAEEAEAELKRLQARGASAEVLAAYQKLADLAKEAAERLKKALAEGKDLRAIADEEWDRVGAAAAEAAELRQQEVRARSA
B30: usp_38_diff_out_16_109_180 (protein)
chain: SAEAEADKAYAEAVIANLEALAKAAEAELKKLKARGASPEVLAAYQALRDTAKAAAATLKAALAAGEDLRAIADAQWDAVGAAAAAAAALRRAEVAARSA
B31: usp_38_diff_out_16_109_173 (protein)
chain: SQQAEGDRLFAEAAAANFRSLAEDAEAALARAKERGASPEVLAALQDLADTAKAAADTIEKTIADGGDLRATTDAQWDAVGAAAARADAIRRAEARARSD
B32: usp_38_diff_out_16_109_177 (protein)
chain: SAQEEADREYAEAVIKNLKELAKEAKERLKKLEEKGASEEVLKAYKELAETAKKAAERLEKALKAGEDLRKIADEEWDKVGAAAAKAAEILREEVRKKSE

Target: T1, USP38, Q8NB14
Test: median log2 fold change of GCK-ALFA target abundance (FLAG IP / Myc IP barcode read proportion) (log2 ratio); each designed protein is fused to an ALFA-tag nanobody in HEK293 cells to bring the named protein to FLAG-tagged glucokinase (GCK); Myc marks an untargeted standard; higher = target protein stabilised (more abundant)
Details: target protein: 3xFLAG-MCP-GCK-ALFA reporter; HEK293 landing pad (RPLP)
Procedure, shortened: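 HEK293 landing-pad cells received a recombined binder library fused to the ALFA nanobody and were induced with 2 μg mL^−1 doxycycline, then transfected with a plasmid encoding a FLAG-tagged target and a Myc-tagged standard. Lysates were collected after 48 h for anti-FLAG and anti-Myc immunoprecipitation, and the circular RNA barcodes were reverse transcribed, amplified and sequenced. Target abundance for each binder is the median log2 ratio of FLAG to Myc barcode read proportions. Barcodes had to reach a proportion of at least 10^−7 in both replicates, each binder needed at least 3 barcodes per replicate, a pseudocount of 10^−6 was applied, and the two replicates were pooled.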

Row | Binder | median log2 fold change
1 | B1 | -0.622
2 | B2 | -0.352
3 | B3 | -0.0762
4 | B4 | 0.00535
5 | B5 | -0.515
6 | B6 | 0.324
7 | B7 | 0.0614
8 | B8 | 0.0845
9 | B9 | 0.215
10 | B10 | -0.756
11 | B11 | 0.174
12 | B12 | -0.358
13 | B13 | -0.105
14 | B14 | -0.0926
15 | B15 | 0.188
16 | B16 | 0.107

Row | Binder | median log2 fold change
17 | B17 | 0.243
18 | B18 | 0.179
19 | B19 | -0.397
20 | B20 | -0.0394
21 | B21 | 0.316
22 | B22 | -0.344
23 | B23 | 0.237
24 | B24 | 0.125
25 | B25 | 0.00197
26 | B26 | 0.0957
27 | B27 | 0.457
28 | B28 | 0.371
29 | B29 | 0.375
30 | B30 | -0.191
31 | B31 | -0.0935
32 | B32 | 0.0634

— the supplement of paper PMC12632987
